Article PMC13494018
Values without a mark were called inactive. How the calls were made is not given here.

Biological target: CD276, Q5ZPR3
Sequence (Q5ZPR3 whole entry): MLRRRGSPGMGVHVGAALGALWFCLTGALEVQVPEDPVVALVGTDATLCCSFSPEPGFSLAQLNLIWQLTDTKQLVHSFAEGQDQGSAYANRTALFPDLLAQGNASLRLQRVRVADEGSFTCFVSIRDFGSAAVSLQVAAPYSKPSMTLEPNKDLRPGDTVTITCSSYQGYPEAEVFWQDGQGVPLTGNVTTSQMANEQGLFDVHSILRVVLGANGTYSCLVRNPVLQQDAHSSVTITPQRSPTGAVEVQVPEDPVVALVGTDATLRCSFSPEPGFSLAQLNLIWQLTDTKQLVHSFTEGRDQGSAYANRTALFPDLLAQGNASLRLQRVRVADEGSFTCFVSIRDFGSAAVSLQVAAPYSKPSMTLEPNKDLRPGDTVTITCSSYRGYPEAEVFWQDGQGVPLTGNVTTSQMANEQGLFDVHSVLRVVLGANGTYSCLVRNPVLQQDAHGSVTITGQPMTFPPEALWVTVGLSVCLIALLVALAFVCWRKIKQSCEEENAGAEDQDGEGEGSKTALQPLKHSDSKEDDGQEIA

Binder | binding in a display sort
design_615_ab801fab-270b-4f6a-b2b5-83c165df418c_2496_dldesign_0_cycle1_af2pred (protein) GEKEELIKKAEEKAAKAKEYEAKAKAAAADPAKAVEYYNKALYLYLEAAKLASKADPELAKKYSDEANKVAKKAIEAAKAA | not found
design_616_e8336982-fa4d-4d7c-b06f-9007953e1994_173_dldesign_0_cycle1_af2pred (protein) MEEKSKELKKKLEEAKKIAKEDPEKGAELAAEAAKEAAEAGDFGSAGEAIVLIAKMGTPKASRELAEASRYLIAAIRAA | not found
design_616_e8336982-fa4d-4d7c-b06f-9007953e1994_361_dldesign_0_cycle1_af2pred (protein) AAAQAKALAAQAKAAIESGSLSPGEVARLAVKAGAYAMAAANADPSIAAEMQALAQDLFAKVDEYIAKVAA | not found
design_616_e8336982-fa4d-4d7c-b06f-9007953e1994_528_dldesign_0_cycle1_af2pred (protein) SLLEAALAELRARFEAAKTATPAEAAALVRAAQGTLLTAAAQAGAPLEAMAAVSRVLGAAAETAATAPPEERAAALDAALAEVAALLA | not found
design_616_e8336982-fa4d-4d7c-b06f-9007953e1994_1205_dldesign_0_cycle1_af2pred (protein) DQAQAKAVAIKTVEGMLKKMKQLKEEAEKNAADPSIAIPKAEAIKQLAEVSMAILKAAGLDQETIDKYEKEAKALKEAAEKAAKKAKE | not found
design_615_ab801fab-270b-4f6a-b2b5-83c165df418c_2173_dldesign_0_cycle1_af2pred (protein) LTPEEKQKLIEEGTELRNKGAALANQAMLAAAAGDKATAKELMAKAKEYFDKAIELYEKAGDEKKAESVKKLKDTLTSAFEAQLAA | not found
design_616_e8336982-fa4d-4d7c-b06f-9007953e1994_719_dldesign_0_cycle1_af2pred (protein) PTPVEVAEAAAQATIKTAKRQVEEAKRLLKEGKAEEALRLAESAIQNAEIAKDLAENNPEKKEELKKQAEEVKKEAEEVKEEAEKKL | not found
design_616_e8336982-fa4d-4d7c-b06f-9007953e1994_576_dldesign_0_cycle1_af2pred (protein) SPALELTKRVAEAMAAQARRAAEEDPALGRAQFENALQIAKQFNPEQGALFRAILEATRAEVEAALAAAA | not found
design_615_ab801fab-270b-4f6a-b2b5-83c165df418c_2427_dldesign_0_cycle1_af2pred (protein) AMEAAKAAAKAAAAAAAAAGLTDLAAEIAAAAKEAEETGIEGANRLMGLAARYAVQHPALNAAMSALIEAAGAYIAEAA | not found
design_616_e8336982-fa4d-4d7c-b06f-9007953e1994_1084_dldesign_0_cycle1_af2pred (protein) MTVDERLWETTEKLVELIEQVAASAPAFPKEGAIRTIKGLAANAKLAAEAALKAGASPEVTKAAAEKVEKAAKAALAKVE | not found
design_615_ab801fab-270b-4f6a-b2b5-83c165df418c_1854_dldesign_0_cycle1_af2pred (protein) LRERAESNLAFAQTALEAAKQAKAAGAPQSLVQGLANIAERAAQLAIEEAAKDPALAPLAEEAKKVAEEAKKVAA | not found
design_616_e8336982-fa4d-4d7c-b06f-9007953e1994_1142_dldesign_0_cycle1_af2pred (protein) SAKAEAAKKEYEKAKKAAEEAKKVAKAAGDEAGAAAAKALEKSAENALRNGNLEMVKQVKEIAEAEKEIAEKKLK | not found
design_616_e8336982-fa4d-4d7c-b06f-9007953e1994_824_dldesign_0_cycle1_af2pred (protein) DDLERGRELAEEVARVIREGTPEEAKRAIEEAAERLAELSAGAALLAGSLMVREAAKVPGGEELTAHIRAELLRVLRAKIAAA | not found
design_615_ab801fab-270b-4f6a-b2b5-83c165df418c_1933_dldesign_0_cycle1_af2pred (protein) ALQGALRSAAALLRNAAESEDPESREKLLDVAADLAAYAATLDPAAGAALAAAVEEARREGPEGARRAAELAAALAAA | not found
design_616_e8336982-fa4d-4d7c-b06f-9007953e1994_26_dldesign_0_cycle1_af2pred (protein) SLEEAAAQAQALVDQATALGAQDYASASQGIALLAEAAKLVEEAGLPPETAAAIMAAINAALATVSKNAAAFVAA | not found
design_616_e8336982-fa4d-4d7c-b06f-9007953e1994_1055_dldesign_0_cycle1_af2pred (protein) GAAEEARKKAEEALKKIEELKEKAKADPANAGAYALEAVKTAAEASRALREADPALEEEIDRLRQAAAEAIRAALATQTA | not found
design_615_ab801fab-270b-4f6a-b2b5-83c165df418c_2473_dldesign_0_cycle1_af2pred (protein) SPEALTAAVRAEGDALLAEAEATAAADPEAGKAAYEAAIRRLLGLAARLLQESPAAAQAALDRAVELAAKLEEL | not found
design_616_e8336982-fa4d-4d7c-b06f-9007953e1994_177_dldesign_0_cycle1_af2pred (protein) AGQATYNAAKAMAKSAAAMYLAGKYEDAEKVYQVAVDLAQSLIADPASKAQGEKALAYAKETYAKAKAEAEKKAA | not found
design_615_ab801fab-270b-4f6a-b2b5-83c165df418c_2359_dldesign_0_cycle1_af2pred (protein) MEEDVALLRDIARLGRESLERARAGTAAEAERALADFTAAADAAIARLAPGEGAALLAANMRARFAAEMRAVAAAKAA | not found

Binder | binding in a display sort
design_615_ab801fab-270b-4f6a-b2b5-83c165df418c_2317_dldesign_0_cycle1_af2pred (protein) GAARMAAAGAQAAALAAELPAAVDPMLEGILNPETREAHEAEARAIARALDPENAEELWARVLRAAMGLLLAQGLARA | not found
design_615_ab801fab-270b-4f6a-b2b5-83c165df418c_2088_dldesign_0_cycle1_af2pred (protein) DTERKLALLQEAIVKLTEALAAYNTDPATGRALAREAAELLKEAGLEEAAELARKAAEDPENGFEYARRALGLVTKAYIELSR | not found
design_615_ab801fab-270b-4f6a-b2b5-83c165df418c_2495_dldesign_0_cycle1_af2pred (protein) GEAEAKFAEALALLDRAEELAKGGDAAQLAEASALLTQAIELATQVSPEKRAEISRRAAEISKRLLAQLAA | not found
design_615_ab801fab-270b-4f6a-b2b5-83c165df418c_2413_dldesign_0_cycle1_af2pred (protein) AAAALAAEALALREKGVAAAKAGRYALARNYFLQALITAGASPATIQAVVRALAAGAADPSTAPAAVAHADATVTAAAAAVAAA | not found
design_616_e8336982-fa4d-4d7c-b06f-9007953e1994_632_dldesign_0_cycle1_af2pred (protein) AAADTEKFKKATEHALKAVELAKEGKLEEAEKEAKKAEEEAKKIKDPVTKAGALALAKAARQVIESKAKE | not found
design_615_ab801fab-270b-4f6a-b2b5-83c165df418c_1881_dldesign_0_cycle1_af2pred (protein) ALAAELAREALRAEAERIAAAKLAEAKAGTPETAQAQAAYLVSLAEEHPETAGIYLGAAAQIHAVLIAKTA | not found
design_616_e8336982-fa4d-4d7c-b06f-9007953e1994_396_dldesign_0_cycle1_af2pred (protein) GMAELLAELREAEARTTALELMFQAGKNIHPGVAAQGLEAARRLRELAERVADAISPEERARYLAAAERTEELAA | not found
design_616_e8336982-fa4d-4d7c-b06f-9007953e1994_787_dldesign_0_cycle1_af2pred (protein) VAAAISAATSTAVELLRAAAGATPEQRAEAHALAAEVNRAAVAAAADPSALPATRAELERARARLEAVRAALA | not found
design_616_e8336982-fa4d-4d7c-b06f-9007953e1994_392_dldesign_0_cycle1_af2pred (protein) AEAYQKALATAEKLLAQGQAGLADPSNAEALEKGAQGYFLLAALYPEKREEYVAKGEALYKKAEEARAAQAA | not found
design_616_e8336982-fa4d-4d7c-b06f-9007953e1994_767_dldesign_0_cycle1_af2pred (protein) AAAREAAVEAAKKQLEELKKKAEELLAYLKANPAASPEEKQKVLEESTKIISQASELAEAYPEVAEQAREAMSAAAKAAILAQKLL | not found
design_616_e8336982-fa4d-4d7c-b06f-9007953e1994_606_dldesign_0_cycle1_af2pred (protein) SPLAQAQADLLRRTLAALRRSVERAEELAREDPEAGAARLRALAQSAEVVLEAARGLAAQDPALGAETVAAAREVLERAREAEERAR | binds (active)
design_616_e8336982-fa4d-4d7c-b06f-9007953e1994_502_dldesign_0_cycle1_af2pred (protein) MTPEQLAAMERSVARIAEAGARAPTEEEFESAMTAALALAESFGRKAGAPELATARAREIVAKYRARRLA | not found
design_615_ab801fab-270b-4f6a-b2b5-83c165df418c_2322_dldesign_0_cycle1_af2pred (protein) AQAEVKAKAEKLIEELIKASSEVVAAAAKAGDGESAVEANKAASEAIKKIKAAAKAGDLEAAKKAAEEGMKKLKELKAKVEAK | not found
design_616_e8336982-fa4d-4d7c-b06f-9007953e1994_543_dldesign_0_cycle1_af2pred (protein) MEEAIAELNKAFAALNAAARTTDAATAQENAKKAIEYAKAAAKAAGEAMAPAAKGIIEQAKEVAAAKAALAA | not found
design_616_e8336982-fa4d-4d7c-b06f-9007953e1994_1040_dldesign_0_cycle1_af2pred (protein) MEEVLREVERQAESVEKLAQAVIDLAQNDPEAQAKAKELAEKAREARERALEEPETAEEQLKRLQELFEEARRLAAETSRRAIAAA | not found
design_616_e8336982-fa4d-4d7c-b06f-9007953e1994_328_dldesign_0_cycle1_af2pred (protein) NANLQAAKVALASAEATLKHADAGVAAGTISPESAKKLYELAATLAKDAAEYAKKAGDAELAKKAEELAKEAKAKAEEMAAKAAA | not found
design_616_e8336982-fa4d-4d7c-b06f-9007953e1994_756_dldesign_0_cycle1_af2pred (protein) SQAALDAAYNSAKAFAESAKRAAEKGDVQAAEAAYKSAKLAAESAKVIGAAAGEEAKKVAEKAEKIAEEAKKLVEKLKKEA | not found
design_616_e8336982-fa4d-4d7c-b06f-9007953e1994_74_dldesign_0_cycle1_af2pred (protein) EKEAQEKREKAKKLIEEIKKLAKEVAANPAISGMLNQLAKAAETAAANSSPEQGLKNAEKWLEIGKEAAKTAAA | not found
design_616_e8336982-fa4d-4d7c-b06f-9007953e1994_692_dldesign_0_cycle1_af2pred (protein) MSEAERLAARGLALARHAALLVGLAVGPEEARRLYAAVAAAAADPAALIEVTTEVLELAKEKAALVPQALTTAREALELLTRARELA | not found
